# Bioassay records from PubChem.
# Hits are enriched below; roughly 5.8% of the tested compounds scored in any of these assays.
# KB-3-1 cytotox: kills parental KB-3-1 adenocarcinoma cells | Potency, µM (series often up to 46.1 µM), most hits filed as cytotoxic | AID 1347075 | actives 1.4% (n = 400,000) | KB-3-1 viability, CellTiter-Glo ATP luminescence, 72 h; note: % is set by controls: 0 for no effect and ±100 for the full control effect; nearly all actives have a fitted effect of over 60% in size
#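 Multi-concentration cytotoxicity screen in KB-3-1 cells grown in DMEM lacking phenol red with 10% FBS. After 72 h at 37 °C with compound, ATP-dependent luminescence was recorded.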
# ALOX12 inh: ALOX12 (human) lipoxygenase inhibition; purified 12hLO, xylenol orange hydroperoxide absorbance; Potency, µM (top dose mostly 108 µM), inactives show at the top dose activity change, negative = inhibition, most hits filed as inhibitors; actives 1.1% (n = 580,000); AID 1671190; note: % is set by controls: 0 for no effect and ±100 for the full control effect
# Target sequence (P18054 whole entry, looked up): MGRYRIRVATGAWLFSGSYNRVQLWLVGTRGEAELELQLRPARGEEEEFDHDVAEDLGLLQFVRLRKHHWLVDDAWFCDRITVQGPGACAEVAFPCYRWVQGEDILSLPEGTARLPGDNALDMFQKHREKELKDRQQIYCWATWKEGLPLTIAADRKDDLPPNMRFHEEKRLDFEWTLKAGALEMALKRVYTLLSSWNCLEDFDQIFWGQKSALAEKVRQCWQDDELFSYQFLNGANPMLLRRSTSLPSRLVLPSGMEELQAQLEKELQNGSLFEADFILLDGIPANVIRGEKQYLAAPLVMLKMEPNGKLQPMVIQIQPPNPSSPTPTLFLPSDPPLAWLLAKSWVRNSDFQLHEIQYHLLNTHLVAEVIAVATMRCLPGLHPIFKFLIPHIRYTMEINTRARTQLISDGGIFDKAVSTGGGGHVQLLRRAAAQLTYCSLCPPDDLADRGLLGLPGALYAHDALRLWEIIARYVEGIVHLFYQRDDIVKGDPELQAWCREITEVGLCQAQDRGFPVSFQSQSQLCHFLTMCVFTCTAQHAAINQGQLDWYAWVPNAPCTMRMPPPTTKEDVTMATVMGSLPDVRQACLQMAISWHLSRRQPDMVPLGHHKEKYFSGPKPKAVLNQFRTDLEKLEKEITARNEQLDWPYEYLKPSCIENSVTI
#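 Purified human 12hLO (150 nM final) in 25 mM Hepes, 0.01% Triton X-100, pH 7.0 was preincubated 15 min at room temperature with compound. Then 40 uM arachidonic acid was added, 30 min. Hydroperoxide was read by Fe-XO absorbance ratio 573/405 nm.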
# PINK1 expr mod: modulators of PINK1 expression; Potency, µM (titrated, usually from 76.6 µM), without a hit: at the highest dose activation (PINK1 increase), usual class: activators; actives 0.2% (n = 410,000); PINK1 immunofluorescence, high-content cytometry, 24 h; active = well fitted activation curve with a large enough effect; inconclusive = small, poorly fitted or top-dose-only effect; cell line not stated here; note: % of control where 0% means no effect; nearly all actives have a fitted effect of over 65% in size
#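 PINK1 protein, normally rapidly degraded, was detected by immunofluorescence after 24 hour compound treatment of a stable cell line. Titration data (5 concentrations) came from laser-scanning cytometry, with CCCP-treated wells as controls.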
# SW480 rereplic: induces DNA re-replication in SW480 colon adenocarcinoma cells; SW480 DNA re-replication, Hoechst DNA content imaging, 48 h; Potency, µM (doses to about 46.1 µM), without a hit: at the highest dose re-replication activation, most hits filed as activators; actives 1.8% (n = 340,000); AID 624297; note: % of control where 0% means no effect; nearly all actives have a fitted effect of over 55% in size
#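 First, 250 cells per well were seeded. Next, compound or vehicle (23 nL) was pinned in, plates sat 48 hr at 37 C. Finally Hoechst was added for 40 min before fluorescence scanning.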
# MCF10A rerep: DNA re-replication induction in MCF 10a cells; AID 624296; actives 2.9% (n = 350,000); MCF 10A DNA re-replication, Hoechst nuclear intensity, 48 h; Potency, µM (top dose mostly 46.1 µM), for the others: at the top dose activity, positive = re-replication, actives largely listed as activators; note: % of control where 0% means no effect; nearly all actives have a fitted effect of over 50% in size
# KB-V1 cytotox: KB-V1 MDR subline cytotoxicity | actives 3.4% (n = 400,000) | Potency, µM (titrated, usually from 46.1 µM), most hits filed as cytotoxic | KB-V1 MDR cells viability, CellTiter-Glo, 72 h; note: % is set by controls: 0 for no effect and ±100 for the full control effect; nearly all actives have a fitted effect of over 60% in size
#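 KB-V1, DMEM (no phenol red) + 10% FBS; cpd pin-transferred, titration series; 72 h, 37 degrees C; CellTiter-Glo, luminescence. Data normalized, curve-fit.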
# Active calls of the source: *; i = inactive; ? = inconclusive; nt = no result given; [ ] = dose if it differs, or a comment. Unless noted, calls come from the whole dose curve; as a rule, active = well fitted curve in the direction sought with a large enough effect; inconclusive = small, poorly fitted or top-dose-only effect, or another doubt; inactive = no such curve, though single readings can be large; an effect the other way counts as inactive or inconclusive. Potency is the fitted concentration of half-maximal effect.
SMILES,KB-3-1 cytotox,ALOX12 inh,PINK1 expr mod,SW480 rereplic,MCF10A rerep,KB-V1 cytotox
CCOc1ccc(C(=O)Nc2nnc(C3=COCCO3)o2)cc1,0.0012µM*,11%,-2%,1%,11%,?
Cc1ccc(C2CCCN2S(=O)(=O)c2ccccc2)cc1 (configuration not stated),nt,9%,nt,nt,nt,nt
CCOC(=O)c1cc(-c2ccccc2)sc1NC(=O)CSc1nnc(N)s1,i,-2%,9%,-12%,5%,?
CCOc1cccc2cc(C(=O)Oc3ccc(OC)cc3)c(=O)oc12,i,35µM*,0%,-1%,6%,i
Cc1nc(Nc2ncc(C(=O)Nc3c(C)cccc3Cl)s2)cc(N2CCN(CCO)CC2)n1,?,?,0%,17µM*,19µM*,i
CC1=CC(C)(C)N(S(=O)(=O)c2ccc(C)cc2)c2ccc(C)cc21,6.5µM*,5%,?,7%,-2%,?
O=C(CCc1ccccc1)NC(c1cccs1)c1cc(Cl)c2cccnc2c1O (configuration not stated),?,-6%,21%,?,?,2.1µM*
CCCc1cc(=O)[nH]c(SCC(=O)Nc2sc3c(c2C#N)CCC(C)C3)n1 (configuration not stated),i,40µM*,1%,-6%,?,i
COC(=O)C(Cc1c[nH]c2ccccc12)NC(=O)CNC(C)=O (configuration not stated),i,0%,3%,-5%,5%,?
COc1cc(/C=c2\s/c(=C\C(=O)C(C)(C)C)[nH]c2=O)cc(OC)c1OC,i,?,5%,4.1µM*,18µM*,?
Cc1ccc(Cn2ccsc2=NC(=O)COC(=O)C(C)C)cc1,16µM*,-9%,0%,2%,2%,i
Cc1ccc(SC(=O)c2ccccc2)cc1,nt,37%,nt,nt,nt,nt
CCCOc1cc(C)c(S(=O)(=O)NCCOC)cc1C,i,-2%,3%[38.3 µM],1%,-2%,18µM*
CC(Sc1ccc(Cl)cc1)C(=O)N1CCN(c2nccs2)CC1 (configuration not stated),nt,5%,nt,nt,nt,nt
COc1cc(/C=C/C(=O)c2ccc(F)cc2)cc(OC)c1OC,i,76%,-1%,18µM*,?,?
CN(c1ccccc1)S(=O)(=O)c1cccc(NC(=O)Cn2cnc3ccccc3c2=O)c1,?,0%,-1%,-2%,11%,23µM*
COc1ccc(Cn2ccc3nc(C)c(C(=O)NCc4ccc(C)cc4)cc3c2=O)cc1,5.2µM*,12%,1%,nt,nt,i
CCOc1cc(/C=C2/C(=N)N3C=CSC3=NC2=O)ccc1OCCCOc1ccccc1C,i,18%,-3%,?,3.3µM*,i
Cc1ccc(/C=C(/C#N)C(=O)NC2CCCC2)cc1C,nt,29%,nt,nt,nt,nt
COc1cccc(/C=N/N2CCN(c3ccccc3OC)CC2)c1,i,0%,2%[38.3 µM],-17%,-2%,12µM*
CSCC[C@H](NC(=O)c1cccc([N+](=O)[O-])c1C)c1nc2ccccc2[nH]1,i,1%,-2%,13%,3%,16µM*
COc1ccc(-c2nc3cnccn3c2Nc2ccc(C)cc2)cc1,i,10%[57.4 µM],2%,5%,0%,i
Cc1cc(NC(=O)c2ccc(C)s2)n(-c2nc3ccccc3[nH]2)n1,i,-3%,2%,1%,5%,i
CCCc1cc(C(=O)OC)c(NC(=O)Cc2c(Cl)cccc2Cl)s1,nt,20%,nt,nt,nt,nt
O=C(c1ccc(N2CC3CC(C2)[C@H]2CCCC(=O)N2C3)nc1)N1CCC(Cc2ccccc2)CC1 (some centres not stated),nt,14%,nt,nt,nt,nt
FC(F)(F)c1cccc(/C=N/NC(=S)NC2CCCCC2)c1,i,-17%,4%,-6%,?,i
